# Screens from PubChem.
# An excerpt weighted towards active compounds, which were near 5.8% of everything screened.
# RORg inh: qHTS for inhibitors of ROR gamma transcriptional activity. Potency, µM (highest dose often 53.6 µM), actives largely listed as inhibitors. Drosophila S2 Gal4-RORgamma UAS-luciferase reporter, 20 h. Nuclear receptor ROR-gamma (Mus musculus), P51450. 310,000 tested, 5.4% active; further: nearly all actives have a fitted effect of over 60% in size
# Target sequence (P51450 whole entry, looked up, the tested form may be a part): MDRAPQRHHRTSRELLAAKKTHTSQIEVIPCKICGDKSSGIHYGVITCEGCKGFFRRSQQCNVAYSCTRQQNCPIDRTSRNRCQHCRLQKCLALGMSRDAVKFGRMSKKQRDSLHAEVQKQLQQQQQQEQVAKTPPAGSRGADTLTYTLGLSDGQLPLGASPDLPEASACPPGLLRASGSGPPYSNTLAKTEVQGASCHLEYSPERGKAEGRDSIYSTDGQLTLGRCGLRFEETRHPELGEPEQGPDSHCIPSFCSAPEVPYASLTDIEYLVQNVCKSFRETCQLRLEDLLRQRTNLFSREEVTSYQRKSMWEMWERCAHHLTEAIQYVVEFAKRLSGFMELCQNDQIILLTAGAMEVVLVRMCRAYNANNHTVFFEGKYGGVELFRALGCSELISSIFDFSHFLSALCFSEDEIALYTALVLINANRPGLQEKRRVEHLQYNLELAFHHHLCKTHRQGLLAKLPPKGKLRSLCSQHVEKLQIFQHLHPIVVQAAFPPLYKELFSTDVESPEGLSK
#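 In this cell-based reporter format, copper sulfate (700 uM final) drives Gal4–ROR gamma fusion expression from a metallothionein promoter in Drosophila Schneider cells; compounds preincubated 1 hr, reporter read after 20 hr at ambient temperature.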
# TRPV1 PAM: HTS Assay for Compounds that Act as Potentiators of the Vanilloid Receptor 1; TRPV1-expressing cells, Fluo-8 calcium influx, capsaicin EC20 potentiation; potentiation, % at 8.33 µM; Transient receptor potential cation channel subfamily V member 1 (Homo sapiens), Q8NER1; 320,000 tested, 0.02% active; AID 540277, 2011; in the data active means potentiation above about 80%; inconclusive means between about 30% and that limit
#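 TRPV1-expressing cells were cultured overnight at 35.5C and loaded with Fluo-8 calcium dye for 40 to 90 min at room temperature. After a 10 s baseline, compound was added and calcium influx was read kinetically for 3 min (ex 480/em 520 nm).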
# Gal4-VP16 FLuc: VP16 counterscreen qHTS for inhibitors of ROR gamma transcriptional activity | Potency, µM (titrated, usually from 53.6 µM), hits mostly inhibitors | Drosophila S2 Gal4-VP16 UAS-luciferase, luminescence, 20 h | 310,000 tested, 3.5% active | AID 2546, 2010;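 further: Gal4-VP16 expression switched on by copper sulfate through the metallothionein promoter; nearly all actives have a fitted effect of over 50% in size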
# TRPV1 ag: HTS Assay for Compounds that Act as Agonists of the Vanilloid Receptor 1; TRPV1-expressing cells, Fluo-8 calcium influx, agonist mode; 320,000 tested, 0.19% active; activation, % at 8.33 µM; Transient receptor potential cation channel subfamily V member 1 (Homo sapiens), Q8NER1; in the data active means activation above about 80%; inconclusive means between about 30% and that limit
#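 Cells expressing TRPV1 were dye-loaded with Fluo-8 and read kinetically: 10 s baseline, 3 min after compound (agonist portion), then 2 min after EC20 capsaicin (allosteric enhancer portion). Calcium-bound dye fluorescence at 480/520 nm.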
# uPA surface inh: qHTS for Inhibitors of Cell Surface uPA Generation; Potency, µM (doses to about 38.3 µM), actives largely listed as inhibitors; AID 540303, 2011; 330,000 tested, 0.31% active; cell surface uPA generation assay, qHTS; active means well fitted inhibition curve with a large enough effect; inconclusive means small, poorly fitted or top-dose-only effect; inactive means no such curve, though single readings can be large or run the other way; tested in mouse RAW 264.7 cells; further: nearly all actives have a fitted effect of over 55% in size
# A number is an active result; - = inactive; ? = inconclusive; . = not tested or not shown; [ ] = another dose, or the depositor's remark. Unless noted, the call rests on the fitted dose curve; in most records, active means well fitted curve in the direction sought with a large enough effect; inconclusive means small, poorly fitted or top-dose-only effect, or another doubt; inactive means no such curve, though single readings can be large; an effect the other way counts as inactive or inconclusive.
SMILES,RORg inh,TRPV1 PAM,Gal4-VP16 FLuc,TRPV1 ag,uPA surface inh
CCS(=O)CCSc1nc2ccccc2s1 (stereo unspecified),-,-,-,-,-
Cc1ccc(CNC(=O)CN2C(=O)NC(C)(c3ccccc3Cl)C2=O)cc1 (stereo unspecified),-,-,-,-,-
Cc1c(OC(C)C(=O)NCC(O)c2ccccc2)ccc2c3c(c(=O)oc12)CCC3 (stereo unspecified),-,-,-,-,-
O=C(ONc1ccc(N=NC(=O)c2ccccc2O)cc1)c1ccccc1,7.1µM,-,-[0.365 µM],-,-
COc1ccccc1NC(=S)NNC(=O)c1c(Cl)c(C)nn1C,1.6µM,-,?,-,-
O=C(Oc1cccc2cccnc12)c1ccc2c(c1)OCCO2,1.6µM,-,2µM,-,-
COc1ccccc1-c1cncnc1NCCNC(C)=O,-,.,-,.,.
COC(=O)c1nc2ccccn2c1F,-,-,-,-,-
CN(C)c1ccc(N=Nc2ccc(C(=O)O)cc2)cc1,0.5µM,-,1.4µM,-,-
O=C(CN1c2ccccc2Sc2ccccc21)NNC(=S)Nc1ccc(Cl)cc1Cl,13µM,-,?,-,-
Cc1cccc(C)c1OCCCCc1c(C)n[nH]c1C,17.8µM,-,?,-,.
Cc1ccc(NC(=O)c2ccc(Nc3c([N+](=O)[O-])cc([N+](=O)[O-])cc3[N+](=O)[O-])cc2)cc1,?,-,1.3µM,-,-
COCCNC(=O)C(c1ccc(C)cc1)N(C(=O)C(=O)NC1CCCC1)c1ccc2c(c1)OCCO2 (stereo unspecified),-,-,-,-,?
COC(=O)c1ccc2c(=O)n(-c3ccccc3)c(=S)[nH]c2c1,1.8µM,-,?,-,-
O=C(N/N=C\C=C\c1ccc(Br)cc1)c1ccc2c(c1)OCO2,13µM,-,4.5µM,-,-
O=C(c1ccccc1)N(Cc1ccc(F)cc1)Cc1nc2ccccc2c(=O)[nH]1,3.5µM,-,?,-,-
O=C1c2ccccc2NC(c2ccc(O)cc2)N1/N=C/c1ccc(O)cc1 (stereo unspecified),-,-,-,-,-
COc1ccc(OCC(=O)Sc2ccc(C)cc2)cc1,3.16µM,-,-,-,-
S=c1[nH]nc(Cc2cccs2)n1-c1cccc2ccccc12,4µM,-,?,-,-
CCOC(=O)C1CCN(CC(O)COCc2ccccc2)CC1 (stereo unspecified),-,-,-,-,-
O=C(OC(C(=O)NCc1cccs1)c1ccccc1Cl)c1ccco1 (stereo unspecified),-,-,-,-,-
Cc1cc(NC(=O)CSc2nc3ccccc3[nH]2)n(-c2ccccc2)n1,-,-,-,-,-
CCOc1ccc(-n2c(N)c(-c3nc4ccccc4n3C)c3nc4ccccc4nc32)cc1,1µM,-,1.26µM,-,-
CCCCC/C=C\C/C=C\C/C=C\C/C=C\CCCC(=O)C(F)(F)F,-,.,-,.,.
COc1ccc(/C=C(\C#N)C(=O)OCC(=O)Nc2ccc(-c3nc4ccc(C)cc4s3)cc2)cc1,0.501µM,-,2µM,-,-
SMILES,RORg inh,TRPV1 PAM,Gal4-VP16 FLuc,TRPV1 ag,uPA surface inh
COc1ccc(NC=O)c(C(=O)CCNC(C)=O)c1,-,.,-,.,.
O=C(c1ccc(-c2ccc([N+](=O)[O-])cc2)o1)N1CCCCC1,?,-,16µM,-,-
CCn1c(SCC(=O)Nc2nccc(C)n2)nc2ccccc21,-,-,-,-,-
Cc1ccc(NC(=O)CSc2nnc(NC(=O)c3ccc(S(=O)(=O)N4CCOCC4)cc3)s2)cc1,-,-,32µM,-,-
CN1CCN(C2=C(NS(=O)(=O)c3ccccc3)C(=O)c3ccccc3C2=O)CC1,11µM,?,13µM,-,-
COCCN=C1NN=C(c2ccc(NC(C)=O)cc2)CS1,?,-,-,-,-
O=C(C=Cc1ccccc1O)c1ccccc1O,.,.,.,.,-
